From paper PMC9911399, “Two distinct binding modes provide the RNA-binding protein RbFox with extraordinary sequence specificity” come the findings set out here.

Positions count from the first letter of the chain named. The full ranking holds about 16,000 sequences; the median of “ka relative to ugcaugu” is about 0.0091, and the highest 2% start at about 0.032. Shown is part of a subset that was picked to be rich in the highest values.

T1: RBFOX1 RRM (Homo sapiens, UniProt Q9NWB1 109-208)
T1 sequence: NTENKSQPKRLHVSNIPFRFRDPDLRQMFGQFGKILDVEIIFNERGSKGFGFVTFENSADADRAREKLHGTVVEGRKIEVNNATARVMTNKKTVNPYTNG

B1: CCAUAAU (DNA:RNA)
RNA: GGGAGACCGGAAUUCAGAUUGUCCCCAUAAUUUAAAUCCCGUCGUAGCCACCA
DNA 1: CAATCTGAATTCCGGTCTCCC
DNA 2: TGGTGGCTACGACGGGATT
B2: CCUAAGA (DNA:RNA)
RNA: B1 RNA with A27U, U28A, A30G, U31A
DNA 1: CAATCTGAATTCCGGTCTCCC
DNA 2: TGGTGGCTACGACGGGATT
B3: GUAGGGA (DNA:RNA)
RNA: B1 RNA with C25G, C26U, U28G, A29G, A30G, U31A
DNA 1: CAATCTGAATTCCGGTCTCCC
DNA 2: TGGTGGCTACGACGGGATT
B4: CUCCGUG (DNA:RNA)
RNA: B1 RNA with C26U, A27C, U28C, A29G, A30U, U31G
DNA 1: CAATCTGAATTCCGGTCTCCC
DNA 2: TGGTGGCTACGACGGGATT
B5: CGGUUAU (DNA:RNA)
RNA: B1 RNA with C26G, A27G, A29U
DNA 1: CAATCTGAATTCCGGTCTCCC
DNA 2: TGGTGGCTACGACGGGATT
B6: AGCACCG (DNA:RNA)
RNA: GGGAGACCGGAAUUCAGAUUGUCCAGCACCGUUAAAUCCCGUCGUAGCCACCA
DNA 1: CAATCTGAATTCCGGTCTCCC
DNA 2: TGGTGGCTACGACGGGATT
B7: ACGUUUU (DNA:RNA)
RNA: B1 RNA with C25A, A27G, A29U, A30U
DNA 1: CAATCTGAATTCCGGTCTCCC
DNA 2: TGGTGGCTACGACGGGATT
B8: GCACCGG (DNA:RNA)
RNA: B6 RNA with A25G, G26C, C27A, A28C, C30G
DNA 1: CAATCTGAATTCCGGTCTCCC
DNA 2: TGGTGGCTACGACGGGATT
B9: GCCACGU (DNA:RNA)
RNA: B6 RNA with A25G, G26C, C30G, G31U
DNA 1: CAATCTGAATTCCGGTCTCCC
DNA 2: TGGTGGCTACGACGGGATT
B10: GCACGUU (DNA:RNA)
RNA: B1 RNA with C25G, U28C, A29G, A30U
DNA 1: CAATCTGAATTCCGGTCTCCC
DNA 2: TGGTGGCTACGACGGGATT
B11: CGCACGU (DNA:RNA)
RNA: B6 RNA with A25C, C30G, G31U
DNA 1: CAATCTGAATTCCGGTCTCCC
DNA 2: TGGTGGCTACGACGGGATT
B12: CGCACGG (DNA:RNA)
RNA: B6 RNA with A25C, C30G
DNA 1: CAATCTGAATTCCGGTCTCCC
DNA 2: TGGTGGCTACGACGGGATT
B13: CAGCACG (DNA:RNA)
RNA: B6 RNA with A25C, G26A, C27G, A28C, C29A
DNA 1: CAATCTGAATTCCGGTCTCCC
DNA 2: TGGTGGCTACGACGGGATT
B14: GCACCGU (DNA:RNA)
RNA: B1 RNA with C25G, U28C, A29C, A30G
DNA 1: CAATCTGAATTCCGGTCTCCC
DNA 2: TGGTGGCTACGACGGGATT
B15: GCACGGU (DNA:RNA)
RNA: B1 RNA with C25G, U28C, A29G, A30G
DNA 1: CAATCTGAATTCCGGTCTCCC
DNA 2: TGGTGGCTACGACGGGATT
B16: AGCACGU (DNA:RNA)
RNA: B6 RNA with C30G, G31U
DNA 1: CAATCTGAATTCCGGTCTCCC
DNA 2: TGGTGGCTACGACGGGATT
B17: CACGUUU (DNA:RNA)
RNA: B1 RNA with C26A, A27C, U28G, A29U, A30U
DNA 1: CAATCTGAATTCCGGTCTCCC
DNA 2: TGGTGGCTACGACGGGATT
B18: GGCUAAG (DNA:RNA)
RNA: B6 RNA with A25G, A28U, C29A, C30A
DNA 1: CAATCTGAATTCCGGTCTCCC
DNA 2: TGGTGGCTACGACGGGATT
B19: CUCGGCA (DNA:RNA)
RNA: B6 RNA with A25C, G26U, A28G, C29G, G31A
DNA 1: CAATCTGAATTCCGGTCTCCC
DNA 2: TGGTGGCTACGACGGGATT
B20: AACGACU (DNA:RNA)
RNA: B6 RNA with G26A, A28G, C29A, G31U
DNA 1: CAATCTGAATTCCGGTCTCCC
DNA 2: TGGTGGCTACGACGGGATT

In the assay the target is T1, RBFOX1 RRM. Description: EMSA; HiTS-Eq, 1 nM pool, 10 min; buffer printed only for the single-RNA assays: 10 mM Tris pH 7.5, 150 mM NaCl, 3.4 mM EDTA, 0.001% NP-40, 30 C. As to conditions: tags: His6 N-terminal (pET28a); label: 5' 32P. A digest of the protocol: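 Purified RbFox RRM, wild type or mutant, was incubated for 10 min in 50 µL with 1 nM of a 5′-radiolabelled RNA pool carrying 7 randomized nucleotides, whose flanks were annealed to DNA oligonucleotides, over a series of increasing protein concentrations. Unbound RNA was resolved on 8% native PAGE, cut out, reverse-transcribed, barcoded by PCR and sequenced on an Illumina HiSeq 2500. Relative association constants were derived from changes in read counts for each RNA species versus the control reaction and normalised to the cognate motif.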
For orientation: Mobility shift assays separate free from complexed probe on a gel.
B1: the binding signal was 0.00169 KA relative to UGCAUGU.
For B2, the binding signal was 0.00773 KA relative to UGCAUGU.
Take B3: the binding signal was 0.00497 KA relative to UGCAUGU.
In the case of B4, the binding signal is 0.0111 KA relative to UGCAUGU.
For B5, the binding signal was 0.0102 KA relative to UGCAUGU.
With B6, the binding signal is 0.00835 KA relative to UGCAUGU.
For the molecule B7, the binding signal is 0.00473 KA relative to UGCAUGU.
For B8 the value was 0.00674 KA relative to UGCAUGU; for B9, 0.011 KA relative to UGCAUGU.
On to B10, for which the binding signal is 0.043 KA relative to UGCAUGU.
For B11 the value was 0.0433 KA relative to UGCAUGU; for B12, 0.0278 KA relative to UGCAUGU.
For B13 the value was 0.0261 KA relative to UGCAUGU; for B14, 0.0125 KA relative to UGCAUGU; for B15, 0.0324 KA relative to UGCAUGU.
For B16 the value was 0.0367 KA relative to UGCAUGU.
B17: the binding signal was 0.00574 KA relative to UGCAUGU.
For B18 the value was 0.0134 KA relative to UGCAUGU.
For B19 the value was 0.0189 KA relative to UGCAUGU; for B20, 0.00509 KA relative to UGCAUGU.
